# Test results from paper PMC11062922 (Nature Chemical Biology, 2023).
# Tested on: RIPK2
# Design: species or system human, MV4-11 + K-562 + COLO205 + SK-N-BE2 + OVCAR-8
# Details: read-out: apparent Kd; compound concentrations:100 nM and 1000 nM (sheet 'Samples'); n = 1
row,Compound,potency estimated from few doses [nM]
1,Cn1c(=O)c(-c2ccccc2Cl)cc2cnc(NC3CCOCC3)nc21 [RO3303470-000],503
2,Cl.O=C(O[C@H]1CN[C@H](C#Cc2cc3ncnc(Nc4ccc5c(cnn5Cc5ccccc5)c4)c3s2)C1)N1CCOCC1 [GSK200398A_KCGS],936
3,COc1cc2ncnc(Nc3ccc4c(cnn4Cc4ccccc4)c3)c2cc1OC.Cl [GW282449A],210
